Measured values from PubChem BioAssay (NCATS).
Where “and” joins values, the source holds several entries; their conditions need not be identical. Identical values can stand only once. Results filed as inconclusive are left out. More than one record can exist for a structure, and the calls need not agree. Calls of active or inactive are those of the source. Calls come from the whole dose curve; as a rule, active = well fitted inhibition curve with a large enough effect; inconclusive = small, poorly fitted or top-dose-only effect; inactive = flat fitted curve, though single readings scatter.

Experiments:
[1] = system: HaCat; test: Cytotoxic Profiling of Annotated Libraries Using Quantitative High-Throughput Screening (AID 1296008); conditions: Five cell lines viability, CellTiter-Glo ATP luminescence, 48-72 h; max response: stronger effect = lower value
Procedure, shortened: (§1)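 Cells exposed to compounds for 48 or 72 hr at 37 degrees Celsius. Viability read as ATP-coupled luminescence with CellTiter-Glo after 10 min at room temperature.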

[2] = system: KB-3-1; test: as above; conditions: Five cell lines viability, CellTiter-Glo ATP luminescence, 48-72 h; max response: stronger effect = lower value
Procedure, shortened: as §1

[3] = system: NIH3T3; test: as above; conditions: Five cell lines viability, CellTiter-Glo ATP luminescence, 48-72 h; max response: stronger effect = lower value
Procedure, shortened: as §1

[4] = system: MCC-13; test: qHTS assay to identify novel small-molecules to repurpose for Merkel cell carcinoma treatment (AID 1296009); conditions: MCC and control cell lines, CellTiter-Glo viability, 72 h; series mostly up to 46 µM
Procedure, shortened: (§2)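 Cells were treated for 72 hr at 37 degree celsius with compounds in 8- or 11-point dose response. Viability was read by CellTiter-Glo luminescence, normalized to no-cell (cytotoxicity) and DMSO controls.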

[5] = system: MCC-26; test: as above; conditions: MCC and control cell lines, CellTiter-Glo viability, 72 h; series mostly up to 46 µM
Procedure, shortened: as §2

[6] = system: MKL-1; test: as above; conditions: MCC and control cell lines, CellTiter-Glo viability, 72 h; series mostly up to 46 µM
Procedure, shortened: as §2

[7] = system: MKL-2; test: as above; conditions: MCC and control cell lines, CellTiter-Glo viability, 72 h; series mostly up to 46 µM
Procedure, shortened: as §2

[8] = system: NIH3T3; test: as above; conditions: MCC and control cell lines, CellTiter-Glo viability, 72 h; at 44.8 µM (top of the series) unless noted
Procedure, shortened: as §2

[9] = system: HACAT; test: as above; conditions: MCC and control cell lines, CellTiter-Glo viability, 72 h; at 44.8 µM (top of the series) unless noted
Procedure, shortened: as §2

[10] = system: HEK293T; test: as above; conditions: MCC and control cell lines, CellTiter-Glo viability, 72 h; at 44.8 µM (top of the series)
Procedure, shortened: as §2
% is set by controls: 0 for no effect and ±100 for the full control effect; potency is the fitted concentration of half-maximal effect.
Note: nearly all actives have a fitted effect of over 60% in size.

NC(=O)C1CCCc2c1[nH]c1ccc(Cl)cc21 (stereo not given)
inactive: max response [1] -10.7% | max response [2] 2.38% | max response [3] -12.4% | Potency [4] | Potency [5] | Potency [6] | Potency [7]

O=S(=O)(N=Cc1c(O)ccc2ccccc12)c1cccs1
inactive: max response [1] -24.1% | max response [2] 0.0321% | outcome [3] | Potency [4] | Potency [5] | Potency [6] | Potency [7] | outcome [8]

Nc1cccc(S(=O)(=O)N2CCCN(S(=O)(=O)c3ccc4c(c3)OCCO4)CC2)c1
inactive: max response [1] -12.2% | max response [2] -7.85% | max response [3] -8.98% | Potency [4] | Potency [5] | Potency [6] | Potency [7]

COc1ccccc1-c1cccc(-c2c(O)c3cc(C#N)c(Cl)cc3[nH]c2=O)c1
active: Potency [1] 19.1 µM | Potency [3] 21.5 µM
inactive: max response [2] -25.1% | Potency [4] | Potency [5] | Potency [6] | Potency [7]

CCOc1ccc(Cc2cc([C@@H]3O[C@H](CO)[C@@H](O)[C@H](O)[C@@H]3O)ccc2Cl)cc1
inactive: outcome [1] | max response [2] 6.49% | max response [3] 1.42% | outcome [9] | Potency [4] | Potency [5] | Potency [7]

C1COC(NC(C2CC2)C2CC2)=N1
inactive: max response [1] 1.37% and -11.9% | outcome [2] | outcome [3] | Potency [4] | Potency [5] | Potency [6] | Potency [7] | outcome [8]

OCCC#Cc1nc(-c2ccc(F)cc2)c(-c2ccncc2)n1CCCc1ccccc1
inactive: max response [1] 4.71% | max response [2] 6.14% | outcome [3] | Potency [4] | Potency [5] | Potency [6] | outcome [8]

Cn1cc(-c2ccc3nnc(C(F)(F)c4ccc5ncccc5c4)n3n2)cn1
inactive: max response [1] -1.46% | max response [2] 5.05% and 7.07% | max response [3] -35.7% | Potency [4] | Potency [5] | Potency [6] | Potency [7]

NC(=O)c1cnccn1
inactive: max response [2] -14% | outcome [2] | max response [3] 3.86% and 2.38% | outcome [9] | outcome [10] | Potency [4] | Potency [5] | Potency [6] | Potency [7]

Cc1cc2c(F)c(Oc3ncnn4cc(OC[C@@H](C)O)c(C)c34)ccc2[nH]1
inactive: max response [1] -13.8% | Potency [4] | Potency [5] | Potency [6]

S=C(NCc1ccc2c(c1)OCO2)N1CCN(c2ncnc3c2oc2ccccc23)CC1
inactive: max response [1] -0.756% and -9.04% | max response [3] -27.2% | Potency [4] | Potency [5]

COc1cc2nccc(Oc3ccc(NC(=O)NC4CC4)c(Cl)c3)c2cc1C(N)=O
active: Potency [3] 14.8 µM and 4.11 µM | Potency [6] 2.64 µM | Potency [7] 9.35 µM
inactive: max response [1] -5.23% and -15.3% | outcome [2]

O=C(Nc1cccnc1)N1CCC(Cc2cccc(Oc3ccc(C(F)(F)F)cn3)c2)CC1
inactive: max response [1] -12.8% | Potency [5]
active: Potency [7] 16.6 µM

CCOc1ccn(-c2ccc(F)cc2)c(=O)c1C(=O)Nc1ccc(Oc2ccnc(N)c2Cl)c(F)c1
active: Potency [1] 23.5 µM | Potency [2] 13.2 µM
inactive: Potency [4] | Potency [5] | Potency [6] | Potency [7]

CCc1cncnc1N1CCN(Cc2nc3ccc(C(F)(F)F)cc3[nH]2)CC1
inactive: max response [1] -29.7% | Potency [4] | Potency [5] | Potency [6] | Potency [7]

O=C1[C@H](Cc2ccc(O)cc2)N2C(=O)CCN(C(=O)NCc3ccccc3)[C@H]2CN1Cc1cccc2ccccc12
inactive: Potency [5]
active: Potency [1] 2.96 µM | Potency [2] 16.6 µM | Potency [6] 14.8 µM

Cn1c(=O)c(F)c(Nc2ccc(I)cc2F)c2c(=O)n(C[C@@H](O)CO)cnc21
inactive: max response [2] -4.57% | Potency [5] | Potency [6]
active: Potency [1] 0.833 µM

NS(=O)(=O)c1cc2c(cc1Cl)NC=NS2(=O)=O
inactive: max response [2] -5.96% | outcome [2] | max response [3] 3.94% | outcome [3] | outcome [9] | Potency [4] | Potency [5] | Potency [6] | Potency [7] | outcome [8]

CCOc1cc(N2CCC(O)CC2)ccc1Nc1ncc2c(n1)N(C)c1ccccc1C(=O)N2C
active: Potency [6] 3.32 µM | Potency [7] 2.64 µM
inactive: max response [1] 2.41%

COCCNCCCn1c(C(=O)CF)c(-c2ccc(C)cc2)c2c(N)ncnc21
inactive: max response [1] -0.681% | max response [2] -1.17% | Potency [4] | Potency [5] | Potency [6] | Potency [7]

COc1cc(Oc2ccnc3cc(OC)c(OC)cc23)ccc1NC(=O)NC(C)c1nccs1 (stereo not given)
inactive: outcome [1] | outcome [3] | outcome [9] | Potency [4] | Potency [5] | Potency [6] | Potency [7] | outcome [8]

CN1CCN(CCCN2c3ccccc3Sc3ccc(C(F)(F)F)cc32)CC1
inactive: max response [2] -5.37% | outcome [2] | max response [3] -0.173% | outcome [9] | outcome [10] | Potency [4] | Potency [5] | Potency [6]
10.6 µM (active) and inactive: Potency [7]

CNC(=O)c1ccccc1Sc1ccc2c(/C=C/c3ccccn3)n[nH]c2c1
active: Potency [2] 11.6 µM | Potency [3] 8.41 µM and 7.31 µM
inactive: max response [2] -28.7% | Potency [5]

COc1ccc(COc2cc3oc(=O)c4cc(C(C)O)ccc4c3cc2OC)cc1 (stereo not given)
inactive: outcome [1] | outcome [9] | Potency [4] | Potency [5] | Potency [6] | Potency [7]

Cc1ccc(NC(=O)c2cccc(C(C)(C)C#N)c2)cc1Nc1ccc2ncn(C)c(=O)c2c1
inactive: Potency [5] | Potency [6] | Potency [7]
active: Potency [1] 13.2 µM | Potency [3] 16.6 µM

COc1ccc(-c2ccc3c(N4CCOC[C@H]4C)nc(N4CCOC[C@H]4C)nc3n2)cc1CO
active: Potency [2] 0.0118 µM | Potency [3] 0.0662 µM
